From PubChem BioAssay (Tox21) come the findings set out here.

Structures are written as SMILES. Inconclusive results are not listed. The source made the active and inactive calls. Unless noted, calls come from the whole dose curve; as a rule, active = well fitted curve in the direction sought with a large enough effect in the repeat runs; inconclusive = weak or mixed curves; inactive = no such curve, though single readings can be large; an effect the other way counts as inactive or inconclusive.

The nature of experiment [1]: qHTS assay to test for compound auto fluorescence at 535 nm (green) in HEK293 cells (AID 720680).
Experiment [2] is described as follows: qHTS assay to test for compound auto fluorescence at 460 nm (blue) in HEK293 cell free culture (AID 720681). The procedure, abridged: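 Blue fluorescence (Ex 405/Em 460 nm, triamterene-equivalent) was read immediately after pin transfer of compound or DMSO into medium (DMEM, 10% FBS) without cells.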
Experiment [3] in a line: qHTS assay to test for compound auto fluorescence at 535 nm (green) in HEK293 cell free culture (AID 720682). The procedure, abridged: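 Compounds were pin-transferred into cell-free DMEM with 10% FBS, and green fluorescence was read at excitation 485 nm and emission 535 nm. Intensities were expressed as fluorescein-equivalent values.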
On the technique in general: qHTS replaces the single test concentration by a dilution series.

A short description of experiment [4]: qHTS assay to test for compound auto fluorescence at 590 nm (red) in HEK293 cell free culture (AID 720683). In a few lines:
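Red-channel autofluorescence of compounds in culture medium (DMEM, 10% FBS), no cells, measured at 540/590 nm. Rose Bengal sodium is the reference fluorophore for equivalence.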

Experiment [5] is described as follows: qHTS assay to test for compound auto fluorescence at 590 nm (red) in HepG2 cell free culture (AID 720684). The procedure, abridged: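 Steps: dispense MEM/10% FBS medium, no cells; pin compound or DMSO vehicle; read red channel, Ex/Em 540/590 nm. Output given as Rose Bengal sodium equivalents.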
Experiment [6] in a line: qHTS assay to test for compound auto fluorescence at 460 nm (blue) in HepG2 cell free culture (AID 720685). The procedure, abridged:
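Compound (23 nL) or DMSO pinned into cell-free MEM with 10% FBS; blue fluorescence read at 405/460 nm excitation/emission, expressed as auto-fluorescence equivalency to triamterene.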

Experiment [7] can be described thus: qHTS assay to test for compound auto fluorescence at 535 nm (green) in HepG2 cell free culture (AID 720686).
Experiment [8] can be described thus: qHTS assay to test for compound auto fluorescence at 460 nm (blue) in HepG2 cells (AID 720687). In a few lines:
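Blue-channel autofluorescence (Ex/Em 405/460 nm, triamterene-equivalent) was measured after 1 hr compound exposure at 37 C, 5% CO2. Cells were HepG2, plated overnight at 37 C in MEM plus 10% FBS.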

Experiment [9] concerns the target Glucocorticoid receptor (Homo sapiens) (UniProt P04150). The experiment is described as follows: qHTS assay to identify small molecule agonists of the glucocorticoid receptor (GR) signaling pathway (AID 720691; active = well fitted activation curve with a large enough effect in the signal ratio in the repeat runs, not every such curve was filed as active; the % refers to the signal ratio). As to conditions: GR-bla HeLa, beta-lactamase reporter ratio, 18 h; activation: at 62.4 µM (top of the series). In a few lines:
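Fluorescence intensity from LiveBLAzer B/G FRET substrate (2 h, room temperature) reports beta-lactamase expression driven by the glucocorticoid response element in GR-bla HeLa cells after 18 h compound exposure at 37 C.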

Experiment [10] can be described thus: qHTS assay to identify small molecule antagonists of the glucocorticoid receptor (GR) signaling pathway - cell viability counter screen (AID 720693). Note: nearly all actives have a fitted effect of over 55% in size.
Experiment [11] in a line: qHTS assay for identifying genotoxic compounds that show differential cytotoxicity against isogenic chicken DT40 cell lines with known DNA damage response pathways - wild type cell line (AID 743012). Note: nearly all actives have a fitted effect of over 60% in size. Note: potency is the fitted concentration of half-maximal effect. The procedure, abridged: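 Wild type DT40, 300 cells/well, ~0.5 h settle at 37 C/5% CO2; compounds in DMSO added by pintool; 40 h at 37 C/5% CO2; CellTiter-Glo, 30 min RT; luminescence.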

The nature of experiment [12]: qHTS assay for identifying genotoxic compounds that show differential cytotoxicity against isogenic chicken DT40 cell lines with known DNA damage response pathways - Rev3 mutant cell line (AID 743014). Note: nearly all actives have a fitted effect of over 55% in size. Note: potency is the fitted concentration of half-maximal effect.
Experiment [13] is described as follows: qHTS assay for identifying genotoxic compounds that show differential cytotoxicity against isogenic chicken DT40 cell lines with known DNA damage response pathways - Rad54/Ku70 mutant cell line (AID 743015). Note: nearly all actives have a fitted effect of over 60% in size. Note: potency is the fitted concentration of half-maximal effect.
The nature of experiment [14]: qHTS assay to identify small molecule antagonists of the androgen receptor (AR) signaling pathway - cell viability counter screen (AID 743033; note: nearly all actives have a fitted effect of over 45% in size).
The target in experiment [15] is Androgen receptor (Homo sapiens) (UniProt P10275). Nature of the experiment: qHTS assay to identify small molecule agonists of the androgen receptor (AR) signaling pathway using the MDA cell line (AID 743040; note: nearly all actives have a fitted effect of over 20% in size; note: potency is the fitted concentration of half-maximal effect). In a few lines:
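Cells plated, 5 h at 37C/0% CO2; compound or DMSO pinned; 16 h at 37C; ONE-Glo added; luminescence measured after 30 min at room temperature. Reporter line: MDA-kb2 with MMTV-luciferase responsive to AR and GR.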

A short description of experiment [16]: qHTS assay to identify small molecule antagonists of the androgen receptor (AR) signaling pathway using the MDA cell line - cell viability counter screen (AID 743041; note: nearly all actives have a fitted effect of over 45% in size). In a few lines:
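Cells were plated at 3,000 per well and left 5 h. Compounds in DMSO were then pinned in, followed by R1881. After 16 h at 37C, CellTiter-Fluor fluorescence gave viability.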

Experiment [17] concerns the target Glucocorticoid receptor (Homo sapiens) (UniProt P04150). The experiment is described as follows: qHTS assay to identify small molecule antagonists of the glucocorticoid receptor (GR) signaling pathway (AID 720692; active = well fitted inhibition curve with a large enough effect in the signal ratio in the repeat runs, not every such curve was filed as active; the % refers to the signal ratio; note: potency is the fitted concentration of half-maximal effect). The procedure, abridged:
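HeLa GR-bla cells; cmpd + dex 5 nM final, 18 h 37 C; LiveBLAzer B/G FRET substrate 2 h RT; fluorescence intensity read. Antagonist mode, qHTS.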

The target of experiment [18] is Androgen receptor (Homo sapiens) (UniProt P10275). Nature of the experiment: qHTS assay to identify small molecule antagonists of the androgen receptor (AR) signaling pathway (AID 743035; active = well fitted inhibition curve with a large enough effect in the signal ratio in the repeat runs, not every such curve was filed as active; the % refers to the signal ratio; note: potency is the fitted concentration of half-maximal effect). In a few lines: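 Fluorescence from a beta-lactamase FRET substrate (LiveBLAzer B/G, 2 h, room temperature) measured inhibition of R1881-stimulated signaling in GeneBLAzer AR-UAS-bla HEK293 cells exposed to compound for 16 h at 37C.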

The target is the same in experiment [19]. Nature of the experiment: qHTS assay to identify small molecule antagonists of the androgen receptor (AR) signaling pathway using the MDA cell line (AID 743042; note: nearly all actives have a fitted effect of over 55% in size). In a few lines:
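Antagonist mode: compounds plus R1881 agonist added to MDA-kb2 AR-luc cells, incubated 16 h at 37C. Luciferase reporter luminescence quantified, with multiplexed CellTiter-Fluor readout for cell viability.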

For experiment [20] the target is unchanged. The experiment is described as follows: qHTS assay to identify small molecule agonists of the androgen receptor (AR) signaling pathway (AID 743036; active = well fitted activation curve with a large enough effect in the signal ratio in the repeat runs, with a control signal flat, not every such curve was filed as active; the % refers to the signal ratio; note: potency is the fitted concentration of half-maximal effect). In a few lines: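 Activation was read as beta-lactamase FRET signal from LiveBLAzer B/G substrate, added for 2 h at room temperature. Before that, GeneBLAzer AR-UAS-bla GripTite (HEK293) cells had 16 h compound exposure at 37C.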

Sequence of Androgen receptor (Homo sapiens) (P10275 whole entry, looked up): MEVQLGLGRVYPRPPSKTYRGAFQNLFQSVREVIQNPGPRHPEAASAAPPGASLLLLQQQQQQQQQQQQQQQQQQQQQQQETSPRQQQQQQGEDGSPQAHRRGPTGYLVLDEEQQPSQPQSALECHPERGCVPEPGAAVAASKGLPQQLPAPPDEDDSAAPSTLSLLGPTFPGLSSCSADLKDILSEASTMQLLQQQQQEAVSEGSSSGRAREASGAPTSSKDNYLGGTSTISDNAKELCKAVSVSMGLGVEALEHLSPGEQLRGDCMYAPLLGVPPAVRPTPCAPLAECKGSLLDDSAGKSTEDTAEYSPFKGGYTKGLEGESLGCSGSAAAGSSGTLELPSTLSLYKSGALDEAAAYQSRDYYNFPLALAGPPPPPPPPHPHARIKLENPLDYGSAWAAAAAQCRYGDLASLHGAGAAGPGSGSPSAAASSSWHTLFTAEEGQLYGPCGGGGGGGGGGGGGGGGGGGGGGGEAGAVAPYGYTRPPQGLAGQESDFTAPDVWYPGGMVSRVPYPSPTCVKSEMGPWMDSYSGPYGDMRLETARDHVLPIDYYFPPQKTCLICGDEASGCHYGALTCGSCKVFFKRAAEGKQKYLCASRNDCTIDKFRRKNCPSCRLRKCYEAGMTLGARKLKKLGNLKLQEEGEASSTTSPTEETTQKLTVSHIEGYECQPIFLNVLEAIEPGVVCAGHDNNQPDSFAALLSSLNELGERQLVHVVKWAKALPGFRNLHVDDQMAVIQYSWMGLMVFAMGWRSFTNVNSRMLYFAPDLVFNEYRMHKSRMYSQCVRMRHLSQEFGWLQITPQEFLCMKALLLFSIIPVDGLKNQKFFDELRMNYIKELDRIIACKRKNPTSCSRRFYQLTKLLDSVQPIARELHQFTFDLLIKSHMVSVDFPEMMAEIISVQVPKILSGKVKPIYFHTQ
Sequence of Glucocorticoid receptor (Homo sapiens) (P04150 whole entry, looked up): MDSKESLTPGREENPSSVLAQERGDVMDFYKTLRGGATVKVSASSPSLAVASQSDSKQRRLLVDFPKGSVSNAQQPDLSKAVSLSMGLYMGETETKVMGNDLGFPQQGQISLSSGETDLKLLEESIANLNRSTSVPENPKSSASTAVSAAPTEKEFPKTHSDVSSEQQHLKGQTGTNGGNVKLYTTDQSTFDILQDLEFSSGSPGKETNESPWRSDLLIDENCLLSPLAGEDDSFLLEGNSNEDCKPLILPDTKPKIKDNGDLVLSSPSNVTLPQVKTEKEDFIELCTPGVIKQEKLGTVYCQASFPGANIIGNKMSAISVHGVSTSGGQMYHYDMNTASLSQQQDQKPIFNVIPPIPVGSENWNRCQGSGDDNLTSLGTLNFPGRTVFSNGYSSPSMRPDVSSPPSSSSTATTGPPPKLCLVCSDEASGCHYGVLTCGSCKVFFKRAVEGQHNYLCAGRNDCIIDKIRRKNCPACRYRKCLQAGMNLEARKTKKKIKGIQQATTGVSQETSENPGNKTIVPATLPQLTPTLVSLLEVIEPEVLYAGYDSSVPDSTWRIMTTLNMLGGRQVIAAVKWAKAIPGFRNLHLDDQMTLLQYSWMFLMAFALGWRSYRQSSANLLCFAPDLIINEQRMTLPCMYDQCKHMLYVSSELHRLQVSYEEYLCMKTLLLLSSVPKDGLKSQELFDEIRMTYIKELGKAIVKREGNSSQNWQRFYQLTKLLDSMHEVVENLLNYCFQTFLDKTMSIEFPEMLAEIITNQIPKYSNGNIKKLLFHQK

On to `COc1cc(Br)c(C[N+]2(CCOCCC3CCC4CC3C4(C)C)CCOCC2)cc1OC` (configuration not stated), for which the Potency entry in [1], in [2], in experiment [3], in [4], in experiment [5] and in experiment [7] was “inactive” in each case. Moreover, the Potency result in experiment [9], in experiment [10], in experiment [14], in [15] and in experiment [16] was “inactive” each time. Moreover, the outcome in experiment [6] and in [8] was inactive. The Potency was 1500 nM (active) in [11], 2660 nM (active) in [12] and 2660 nM (active) in experiment [13].
For `NC(=O)C[C@@H](N)C(=O)O`, the Potency entry in [1], in experiment [2], in experiment [3], in [4], in experiment [5] and in experiment [7] was “inactive” in each case. Further, the Potency result in experiment [9], in experiment [17], in [11], in experiment [12], in experiment [13] and in [14] was “inactive” in each case. In [16], the Potency entry is “inactive”. Besides, the outcome in experiment [6] and in experiment [8] was inactive.
Take `COc1ccc(/C=C/C(=O)OCCC(C)C)cc1`: the Potency result in [1], in experiment [2], in experiment [3], in experiment [4], in experiment [5] and in experiment [7] was “inactive” each time. Also, the Potency entry in experiment [9], in [10], in [11], in [12], in experiment [13] and in [14] was “inactive” each time. For the same compound, in experiment [16], the Potency entry is “inactive”. For the same compound, the compound was classed as inactive in experiment [6] and in experiment [8].
Take `CC(=O)[C@@]1(O)CC[C@H]2[C@@H]3C=C(Cl)C4=CC(=O)[C@@H]5C[C@@H]5[C@]4(C)[C@H]3CC[C@@]21C`: the Potency entry in [1], in experiment [2], in [3], in experiment [4], in experiment [5] and in experiment [7] was “inactive” each time. Moreover, the Potency entry in experiment [9], in experiment [10], in [11], in [12], in experiment [13] and in experiment [14] was “inactive” in each case. The result in experiment [6] and in experiment [8] was inactive.
Regarding `CN[C@H]1CCc2cc(OC)c(OC)c(OC)c2-c2ccc(OC)c(=O)cc21`, the Potency entry in experiment [1], in [2], in [3], in [4], in experiment [5] and in [7] was “inactive” throughout. In addition, the Potency result in experiment [9], in [10], in [14], in experiment [15], in [16] and in experiment [19] was “inactive” in each case. The outcome in [6] and in experiment [8] was inactive. In addition, the Potency in experiment [11] is 47.3 nM (active); in [12] it was 53.1 nM (active); in experiment [13], 53.1 nM (active); in [18], 60.1 nM (active).
As to `CCC(=O)Oc1ccc2c(c1)CC[C@@H]1[C@@H]2CC[C@]2(C)[C@@H](OC(=O)CC)CC[C@@H]12`, the Potency result in [1], in [2], in [3], in experiment [4], in [5] and in experiment [7] was “inactive” each time. Moreover, the Potency entry in experiment [9], in experiment [10] and in experiment [16] was “inactive” each time. Further, the outcome in [6] and in [8] was inactive. Further, the figures for the Potency in experiment [17], in experiment [20] and in experiment [15] were 4250 nM (active), 2390 nM (active) and 1190 nM (active), respectively.
